High-throughput results (PubChem)
The list is not random: actives were taken first. Their share in the collection is about 2.3%.
FUS suppressor: FUS proteinopathy suppression in yeast; AID 1347120; Potency, µM (titrated, usually from 76.6 µM), actives largely listed as activators; S. cerevisiae FUS-expressing, growth rescue, OD600, 24 h; hit rate 0.24% among 390,000;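 further: potency means the concentration at half of the fitted maximal effect; plate controls were DMSO vehicle for no effect and reference control for full effect; nearly all actives have a fitted effect of over 55% in size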
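FUS-expressing yeast, raffinose-pregrown, induced in 2% galactose minimal medium at OD 0.005; compounds in a dilution series, 24hr at 30C. Growth restoration read as absorbance at 600 nm. CP55940 positive control, DMSO negative.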
TRPV1 potentiator: enhances activation of the human vanilloid receptor TRPV1; TRPV1-expressing cells, Fluo-8 calcium influx, capsaicin EC20 potentiation; potentiation, % at 8.33 µM; AID 540277; hit rate 0.02% among 320,000; in the data active means potentiation above about 80%; inconclusive means between about 30% and that limit; further: 0% is about no effect
Target sequence (Q8NER1 whole entry, looked up): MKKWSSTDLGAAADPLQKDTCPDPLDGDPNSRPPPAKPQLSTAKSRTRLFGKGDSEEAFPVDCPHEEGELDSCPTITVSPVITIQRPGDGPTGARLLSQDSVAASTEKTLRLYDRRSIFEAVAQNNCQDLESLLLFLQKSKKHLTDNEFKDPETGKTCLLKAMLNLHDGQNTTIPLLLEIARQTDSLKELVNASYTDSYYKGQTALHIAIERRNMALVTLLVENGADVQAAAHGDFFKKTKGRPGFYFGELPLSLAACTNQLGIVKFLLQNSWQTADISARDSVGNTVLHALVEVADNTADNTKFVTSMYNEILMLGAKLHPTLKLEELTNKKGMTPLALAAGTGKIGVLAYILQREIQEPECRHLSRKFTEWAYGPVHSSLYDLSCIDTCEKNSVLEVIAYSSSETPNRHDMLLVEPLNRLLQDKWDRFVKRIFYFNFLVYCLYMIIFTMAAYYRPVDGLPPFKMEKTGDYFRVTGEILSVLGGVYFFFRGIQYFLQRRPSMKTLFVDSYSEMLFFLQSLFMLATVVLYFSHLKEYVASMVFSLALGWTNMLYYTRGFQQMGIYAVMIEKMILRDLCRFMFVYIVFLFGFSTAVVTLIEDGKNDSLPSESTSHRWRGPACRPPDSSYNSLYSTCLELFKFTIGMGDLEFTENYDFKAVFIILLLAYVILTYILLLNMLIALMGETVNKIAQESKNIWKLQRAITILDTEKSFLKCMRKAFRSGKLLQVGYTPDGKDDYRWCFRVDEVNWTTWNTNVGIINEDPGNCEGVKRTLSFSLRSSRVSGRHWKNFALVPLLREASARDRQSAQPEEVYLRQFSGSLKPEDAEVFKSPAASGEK
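TRPV1-expressing cells were cultured overnight at 35.5C and loaded with Fluo-8 calcium dye for 40 to 90 min at room temperature. After a 10 s baseline, compound was added and calcium influx was read kinetically for 3 min (ex 480/em 520 nm).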
Giardia killer: Giardia lamblia killing; Giardia lamblia trophozoite viability; activity change, % at 7.66 µM, hits read low; hit rate 0.15% among 340,000; AID 540267; in the data active means activity change below about -80%; inconclusive means between about -30% and that limit;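 further: parasites exposed to compound for two days anaerobically before the ATP read; on the % scale 0 is the no-effect control and ±100 the full control effect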
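Each well holds 100 Giardia trophozoites and compound. After two days (48 hrs) at 37 deg C in anaerobic conditions, ATP is quantified by luminescence.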
TRPV1 agonist: human TRPV1 agonism; TRPV1-expressing cells, Fluo-8 calcium influx, agonist mode; activation, % at 8.33 µM; hit rate 0.19% among 320,000; AID 540275; in the data active means activation above about 80%; inconclusive means between about 30% and that limit; further: 0% is about no effect
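Fluo-8 calcium influx in TRPV1-expressing cells, kinetic read (ex 480/em 520 nm). Compound added and read 3 min for agonist activity, followed by capsaicin at EC20 final and 2 min further read for enhancement.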
ELG1 DNA repair: ELG1-dependent DNA repair inhibition. HEK293T ELG1-luciferase reporter, luminescence, 16 h; DNA damage induced by 5-fluorouridine. Potency, µM (top dose mostly 46.1 µM), for inactives: at the top dose activity change, negative = inhibition, actives largely listed as inhibitors. hit rate 2.3% among 330,000; further: potency means the concentration at half of the fitted maximal effect; on the % scale 0 is the no-effect control and ±100 the full control effect; nearly all actives have a fitted effect of over 55% in size
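DMSO vehicle served as the neutral condition. Each well held 2,000 cells given 5-fluorouridine plus compound; after 16 hr at 37 °C/5% CO2, ONE-Glo was added and luciferase measured 30 min later.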
* hit, by the source's call; i = inactive; ? = inconclusive; / = not tested or not shown. Unless noted, the call rests on the fitted dose curve; in most records, active means well fitted curve in the direction sought with a large enough effect; inconclusive means small, poorly fitted or top-dose-only effect, or another doubt; inactive means no such curve, though single readings can be large; an effect the other way counts as inactive or inconclusive.

SMILES	FUS suppressor	TRPV1 potentiator	Giardia killer	TRPV1 agonist	ELG1 DNA repair
CCc1nn(CC(=O)N2CCN(c3ccc(OC)cc3)CC2)c(=O)c2cc3sccc3n12	i	/	/	/	/
COc1cc(/C=C/C(=O)OCC(=O)c2ccc(OC(F)F)cc2)ccc1O	i	/	-7.7	/	18.3µM*
CCOc1cc(N2CCOCC2)c(OCC)cc1NC(=O)Cc1cccc2ccccc12	i	-7.2	3.5	20.8	18.4µM*
O=C(Nc1ccccc1C(=O)Nc1nnc(C(F)(F)F)s1)c1ccccc1Cl	i	0.1	-8.0	3.2	5.17µM*
Cc1ccc(C(=O)Nc2ccc(SC(F)F)cc2)s1	i	-13.3	-3.4	85.8*	?
Cc1ccc(NC(=O)C2CCN(S(=O)(=O)c3c(C)noc3C)CC2)cc1	i	/	/	/	/
Cc1cc(C(=O)NNc2ccccc2F)no1	i	17.3	-27.4	0.6	6.51µM*
Cc1nn(-c2cc(C(F)(F)F)ccc2Cl)c2nc(C(Cl)(Cl)Cl)[nH]c(=O)c12	i	12.3	-9.4	-2.9	20.6µM*
O=c1[nH]c2cc3c(cc2cc1CN(Cc1ccccc1)Cc1nnnn1Cc1ccco1)OCCO3	/	-11.8	-19.2	1.3	?
Cc1ccccc1N1CCN(Cc2ccc([N+](=O)[O-])o2)CC1	i	9.4	-83.1*	3.2	0.0%
Cc1oc(-c2ccc(Cl)cc2)nc1CN1CCCC(C(=O)NC2CC2)C1 (stereo not drawn)	i	1.1	19.5	8.0	-7.4%
Cc1ccc(-c2nnc(N3CCN(c4ccccn4)CC3)c3ccccc23)cc1	?	-12.8	10.6	?	16.4µM*
Cc1nc(N2C(=O)c3oc4ccccc4c(=O)c3C2c2ccccc2F)sc1C (stereo not drawn)	i	/	/	/	/
C=CC[C@H](CC(=O)N(CCO)Cc1ccccc1)C(=O)N[C@H](COC(=O)[C@@H](CC=C)Cc1ccc(F)cc1)Cc1ccccc1	?	/	11.4	/	20.6µM*
C=C(C)Cn1c(=O)c2c(nc3n2CCCN3CCc2ccccc2)n(C)c1=O	i	9.3	26.7	-1.6	16.4µM*
Cc1c(Cl)cccc1NS(=O)(=O)c1ccc(NS(=O)(=O)c2ccc3c(c2)OCCO3)cc1	22.4µM*	/	/	/	/
Cc1ccc(C)c(S(=O)(=O)N2CCN(C(=O)c3ccc(OCc4c(C)noc4C)cc3)CC2)c1	i	18.8	22.3	-1.1	16.4µM*
CCOC(=O)N1CCC(NC(=O)c2cc3c(-c4ccccc4F)nn(C)c3s2)CC1	i	-0.2	-9.4	-1.4	13µM*
Cc1ccc(N(Cc2cccs2)C(=O)c2ccco2)cc1	i	/	/	/	/
COc1ccc(Nc2nc(-c3ccccc3F)nc3ccccc23)cc1OC	i	-10.8	?	20.4	23.1µM*
O=C(NCCNS(=O)(=O)c1ccccc1Cl)c1cc(OCC(F)(F)F)ccc1OCC(F)(F)F	i	-24.3	0.3	?	14.6µM*
COc1cc(F)c(S(=O)(=O)N2CCOc3ccccc32)cc1OC	i	-1.6	31.6	-1.8	-15.9%
COc1cccc(CNC(=O)c2cnc(N3CCCC3)nc2C)c1	i	/	/	/	/
O=C(COC(=O)COc1ccccc1)Nc1ncc([N+](=O)[O-])s1	/	-2.1	-25.6	-1.0	16.6%
Cc1nn2c(=O)cc(COC(=O)COc3ccccc3C)nc2s1	i	/	/	/	/
SMILES	FUS suppressor	TRPV1 potentiator	Giardia killer	TRPV1 agonist	ELG1 DNA repair
CCOC(=O)c1cnn2c(C(F)(F)F)cc(-c3ccc(Br)cc3)nc12	i	/	/	/	/
CC(C)(C)OC(=O)CNC(=O)c1[nH]cnc1C(=O)NC1CCN(C(=O)OC(C)(C)C)CC1	?	?	-3.0	-3.2	?
COc1cccc(CN2C(=O)c3ccccc3Sc3ccc(C(=O)NCCc4ccc(Cl)cc4)cc32)c1	i	5.0	4.6	11.4	/
O=C(c1cnn2c(C(F)(F)F)cc(-c3ccc(Br)cc3)nc12)N1CCOCC1	/	28.3	-9.3	-5.9	?
Cn1c([N+](=O)[O-])cnc1N1CCN(c2nncs2)C1=O	i	9.6	-92.9*	-1.2	?
Cn1c(SCCN2CCOCC2)nc2sc3c(c2c1=O)CCCC3	i	7.7	-2.3	7.7	?
Cc1cc(C(N)=O)c2ccccc2n1	i	-13.5	0.7	-3.1	-12.6%
